From PubChem
D1 antagonist – human D1 dopamine receptor antagonism; P21728; HEK293 TREx D1 cells, calcium flux, dopamine EC80; active compounds read low; activity change, negative = inhibition, % at 10 µM; 360,000 tested, 3.2% active; AID 504652; in the data active = activity change below about -30%
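Tetracycline-induced HEK293 Trex D1 cells, force-coupled to calcium, dye-loaded; compounds added and read 180 s, then EC80 dopamine added and calcium flux tracked kinetically another 180 s.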
D1 ag – agonists of human D1 dopamine receptor. P21728. HEK293 T-REx D1 cells, calcium flux, agonist mode. activation, % at 2 µM. 360,000 tested, 1% active. AID 504660
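Inducible HEK293 T-REx D1 cells, force-coupled to calcium signalling, were plated at 4000 cells/well with tetracycline and held overnight at 30 C. After no-wash calcium dye loading, compound-evoked calcium rise over 180 s flagged agonists.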
TRHR ag – agonists of human TRH receptor; P34981; TRHR cells, calcium flux fluo-8, FDSS agonist mode; activation, % at 2 µM; 360,000 tested, 0.18% active; AID 493084
Target sequence (P34981 whole entry, looked up): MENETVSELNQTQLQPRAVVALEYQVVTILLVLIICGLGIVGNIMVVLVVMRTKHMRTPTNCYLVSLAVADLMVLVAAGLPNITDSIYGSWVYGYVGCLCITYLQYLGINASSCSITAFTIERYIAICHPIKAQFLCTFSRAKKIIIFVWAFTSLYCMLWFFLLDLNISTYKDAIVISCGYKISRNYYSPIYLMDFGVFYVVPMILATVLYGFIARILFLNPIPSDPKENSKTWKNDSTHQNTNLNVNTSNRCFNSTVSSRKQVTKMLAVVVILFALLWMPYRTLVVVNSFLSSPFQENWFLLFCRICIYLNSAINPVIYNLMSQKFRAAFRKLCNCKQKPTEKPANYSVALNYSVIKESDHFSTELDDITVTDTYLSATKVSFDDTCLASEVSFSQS
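Fluo-8-loaded TRHR cells; 10 s baseline, compound added, kinetic Ca2+ fluorescence read 1/s, agonist mode.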
D1 PAM – human D1 dopamine receptor positive modulation; P21728; HEK293 TREx D1 cells, calcium flux, dopamine EC20 potentiation; potentiation, % at 10 µM; 360,000 tested, 0.036% active; AID 504651; in the data active = potentiation above about 30%
TRHR PAM – TRH receptor (human) allosteric enhancement | P34981 | 360,000 tested, 0.66% active | TRHR cells, fluo-8 calcium fluorescence, EC20 TRH enhancement | AID 493056 | enhancement, % at 2 µM; in the data active = enhancement above about 30%
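TRHR-expressing cells loaded with fluo-8 calcium dye were read kinetically (ex 480/em 530) during compound addition, then stimulated with an EC20 of TRH (10 nM final). Enhancement of the Gq-mediated intracellular calcium response was scored.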
Each line names hits and unclear results; the compound was inactive in the other large screens; ! = repeats disagree. Shown are actives, neighbours in structure and some others; about 4.7% of the full set was active somewhere. Cut-off read from the data, not from the text of the source, unless noted: active = activation above about 30%; inactive = the rest.

CCc1nc2nc(C)cc(Nc3cc(Cl)ccc3C)n2n1	none
COc1ccccc1C(=O)NC(=S)NNC(=O)c1sc2ccccc2c1Cl	D1 ag 199, TRHR ag 36
CN(CC(=O)NCc1ccc(Cl)cc1)S(=O)(=O)c1ccc2c(c1)c(=O)n(C)c(=O)n2C	D1 antagonist -44
Cc1cccc2sc(N3CCN(C(=O)CS(=O)(=O)c4ccc(F)cc4)CC3)nc12	none (no result: D1 antagonist)
Cn1cc(CCNCc2cn[nH]c2-c2ccc(-c3ccccc3)cc2)cn1	none
C=CCNC(=O)c1cc(C(=O)C(C)c2ncc(C(F)(F)F)cc2Cl)c[nH]1 (stereo not given)	D1 ag 36
Cn1c(=O)c2c(nc(SCC(=O)Nc3ccc(OC(F)(F)F)cc3)n2Cc2cccc(C(F)(F)F)c2)n(C)c1=O	none
CC(CCn1cccn1)NC(=O)c1cc(COc2ccc(F)cc2F)on1 (stereo not given)	TRHR PAM 35.5
COc1ccc2nc(SCC(=O)NC(C)C)[nH]c2c1	none
N#Cc1ccccc1NC(=O)CSc1nnc(N)s1	none
CC(CC(=O)NCc1ccc(Cl)cc1)c1ccccc1 (stereo not given)	TRHR PAM 34
CCN(CC)C(=O)CC(c1cc(OC)c(OC)c(OC)c1)c1c(OC)cc(OC)c2c(-c3ccccc3)cc(=O)oc12 (stereo not given)	D1 antagonist -100.4
CCOC(=O)c1sc(NC(=O)C2c3ccccc3Oc3ccccc32)c(C(=O)OCC)c1C	TRHR PAM 32.5
COc1ccc(/C=N/NC(=O)CNc2n[nH]c(=O)[nH]c2=O)cc1OC	TRHR PAM 34
COC(=O)c1ccc(CSc2nc3ccc(S(N)(=O)=O)cc3[nH]2)cc1	TRHR PAM 36
O=[N+]([O-])c1ncccc1OCc1ccc(-c2ccccc2)cc1	D1 antagonist -33.3
CCOc1ccc(C(=O)c2cn(Cc3ccccc3)c3c(F)cc(F)cc3c2=O)cc1	TRHR PAM 33
Cc1ccccc1OCC(O)Cn1c(=N)n(Cc2ccccc2)c2ccccc21 (stereo not given)	D1 antagonist -37.7, D1 ag 44.8
CCN(CC)S(=O)(=O)c1ccc2c(c1)nc(CN(C)C(=O)Nc1ccc(C)c(F)c1)n2C	D1 antagonist -68
CN(C)S(=O)(=O)N1CCN(c2ccccc2Cl)CC1	none
N#Cc1ccc(COc2cccnc2[N+](=O)[O-])cc1	none
O=C(CSc1ccc2nnc(-c3ccccn3)n2n1)Nc1cccc(F)c1	none
Cc1ccc(C(=O)Nc2ccc(C(=O)N/N=C/c3ccccn3)cc2)cc1	D1 antagonist -38
Cc1ccc(S(=O)(=O)N2CCCNCC2)cc1	none
CCN(CC)CCN(C(=O)c1ccc(C(=O)OC)cc1)c1nc2ccc(Cl)cc2s1	none
COC(=O)c1sc(-c2ccccc2)cc1NC(=O)c1ccc(F)cc1	none
Cc1ccc(-c2nnc(SCC#N)n2N)cc1	D1 antagonist -33
COc1ccc(/C=C2/SC(=O)N(CCC(=O)Nc3ccccc3C(=O)O)C2=S)cc1	none
O=C(O)CCCn1cc(NC(=O)c2sc3ccccc3c2Cl)cn1	none
CCCCn1nnnc1SCC(=O)NCc1ccco1	D1 antagonist -33
Clc1ccc(-c2c(C3=NCCCN3)nnn2-c2ccc(Cl)cc2)cc1	D1 antagonist -38.9
CCOc1ccccc1NC(=O)c1nc(S(=O)(=O)Cc2cccc(C)c2)ncc1Cl	D1 antagonist -31!
COCCCNc1nc2c(c(=O)[nH]c(=O)n2C)n1CCCc1ccccc1	none
Cc1ccc(NC(=O)CSc2nc(-c3ccco3)nc3cc(=O)[nH]n23)cc1	none
CCc1ccc(-c2nc(CN3CCC(C(=O)N4CCN(c5ccccc5)CC4)CC3)c(C)o2)cc1	D1 antagonist -35.0, D1 ag 43.2
C=CCN1C=C/C(=C\C=C(C#N)C#N)c2ccccc21	none
COc1ccc(S(=O)(=O)NNC(=O)c2ccccc2-n2cccc2)cc1	D1 antagonist -61
Cc1ccc(S(=O)(=O)CC(=O)N2CCN(c3nc4c(F)cccc4s3)CC2)cc1	D1 ag 56 (no result: D1 antagonist)
O=C(COC(=O)c1cccc(S(=O)(=O)N2CCN(c3ccc(F)cc3)CC2)c1)NCC1CCCO1 (stereo not given)	none
CCCn1nc(C(=O)N2CCc3ccccc32)c2ccccc2c1=O	none
CCOc1ccc(/C=C/C(=O)NCCc2ccc(OC)c(OC)c2)cc1	none
Cc1ccc(/C=C/C(=O)N2CCN(c3ncccn3)CC2)o1	D1 antagonist -43
Cc1ccccc1C(=O)N1CCN(c2ccc(NC(=O)Cc3ccccc3)cc2)CC1	none
CC(O)CNCc1ccc(-c2ccccc2)cc1 (stereo not given)	none
N#Cc1ccc(CSc2nnc(-c3ccncc3)n2CCc2ccccc2)cc1	none
COc1ccc(N(C)C(=O)NCc2noc3ccc(C)cc23)c(OC)c1	none
COc1cc(/C=C(\C#N)c2ccccn2)cc(OC)c1O	D1 ag 38, TRHR ag 47
Cc1ccc(CNC(=O)C2CCN(c3nc4ccc(C)cc4[nH]3)CC2)cc1	none
O=C(CNS(=O)(=O)c1ccc(Br)s1)N1CCN(c2ccc(F)cc2)CC1	D1 antagonist -51.4!
CC1(NC(=O)c2cccc(S(=O)(=O)N3CCCc4ccccc43)c2)CCS(=O)(=O)C1 (stereo not given)	D1 antagonist -83
Cc1c(CC(Cl)(Cl)Cl)c2c(n1O)CC(C)(C)CC2=O	D1 antagonist -46
O=c1c(O)c(-c2ccc(O)c(O)c2)oc2cc(O)cc(O)c12	TRHR PAM 63
COc1ccc(NC(=O)c2cccc(N3C(=O)C4CC=C(C)CC4C3=O)c2)c(OC)c1 (stereo not given)	D1 antagonist -51
CCCc1nc(C(C)(C)O)c(C(=O)O)n1Cc1ccc(-c2ccccc2-c2nn[nH]n2)cc1	D1 antagonist -43
CN1CCN(c2nc3nonc3nc2N2CCN(C)CC2)CC1	TRHR PAM 32
COc1cccc(/C=N/NC(=S)NCCc2ccccc2)c1OC	none
CN1CCN(Cc2c(C(=O)N/N=C/c3cccc(Br)c3)nnn2-c2nonc2N)CC1	none
Cc1cccc(C(=O)Nc2c(C(=O)NCc3ccc(Cl)cc3)sc3nc(C)cc(C)c23)c1	none
O=[N+]([O-])c1cccc(-c2nc3ccc([N+](=O)[O-])cc3[nH]2)c1	none
Cc1ccccc1OCC(O)Cn1c2ccccc2c2ccccc21 (stereo not given)	none
Cc1c(C(=O)NCCc2ccccc2)cccc1-n1cnc2cccnc21	D1 antagonist -32
CCCCCC[N+](C)(C)CCSSCC[N+](C)(C)CCCCCC	none
Cc1ccc(S(=O)(=O)N2CCOCC2)cc1NC(=O)CSc1nnnn1C	D1 antagonist -35
COC(=O)c1ccc(COC(=O)C(NC(=O)Cc2ccccc2)C(C)C)cc1 (stereo not given)	D1 antagonist -32
